# Active and inactive are the calls of the source. Where a call stands in place of a potency, no number is given. Calls follow the shape of the dose curve; as a rule, active = well fitted activation curve with a large enough effect in the repeat runs; inconclusive = weak or mixed curves; inactive = flat fitted curve, though single readings scatter.
# Molecular target: KiSS-1 receptor (Homo sapiens) (UniProt Q969F8)
# Assay: Human kisspeptin (KISS1R) small molecule agonists, calcium flux assay in KISS1R-HEK293 cells (AID 1920064)
# Details: KISS1R-HEK293, calcium flux fluorescence, agonist; series mostly up to 76.8 µM
# Source text: National Center for Advancing Translational Sciences [NCATS]
# Division of Preclinical Innovation [DPI]
# U.S. Environmental Protection Agency [EPA]
# National Institutes of Environmental Health Sciences [NIEHS]
# National Toxicology Program [NTP]
# U.S. Food and Drug Administration [FDA]
# Kisspeptin and its receptor KISS1R play key roles in mammalian reproduction due to their involvement in the onset of puberty and control of the hypothalamic-pituitary-gonadal axis such as regulates GnRH release from the hypothalamus. The kisspeptin/KISS1R system also plays a direct role in peripheral organs (including the ovary, testis, uterus, and placenta) and is implicated in reproductive diseases such as miscarriage and polycystic ovary syndrome (PCOS). Abnormal KISS1R activity is associated with abnormal puberty, infertility, endometriosis, and hormone-dependent tumors. The KISS1 receptor (KISS1R, also called GPR54), a G-protein-coupled receptor (GPCR), acts (through phospholipase C) to increase intracellular inositol trisphosphate and then release intracellular calcium stores. Cell-based KISS1R-HEK293 assay is using HEK293 cells that have been genetically engineered to express the human KISS1R, which activity can be measured by calcium signaling. A compound/drug can activate (agonist) KISS1R that can be monitored by levels of intracellular calcium.
# KISS1R-HEK293 cells developed by Codex Corp contain human KISS1R gene, which was stably integrated into HEK 293 cells. The compound activation can be detected by fluorescence intensity via calcium flux assay. This cell line has been used to screen the Tox21 10K compound library to identify agonists of KISS1R.
# KISS1R-Hek293 cells were dispensed at 1500 cells/4uL/well in 1536-well black wall/clear bottom plates using a multidrop dispenser. After the assay plates were incubated at a 37 C/5% CO2 incubator for 18 hours, 4 microL of Calcium Dye Solution was added to each well. The plates were incubated at 37 C for 1 hour. And then 23 nL of compounds dissolved in DMSO, positive controls, or DMSO only was transferred to the assay plate by a pin tool station. The fluorescence intensity in the plates was measured using FDSS 7000EX kinetic plate reader with a filter set of Ex/Em=480/540 for 3 min at 1 sec intervals. Each test compound was measured at 15 concentrations and in triplicates.
# Potency is read from the fitted curve at half-maximal effect.
# Chain of KiSS-1 receptor (Homo sapiens) (Q969F8 whole entry, looked up): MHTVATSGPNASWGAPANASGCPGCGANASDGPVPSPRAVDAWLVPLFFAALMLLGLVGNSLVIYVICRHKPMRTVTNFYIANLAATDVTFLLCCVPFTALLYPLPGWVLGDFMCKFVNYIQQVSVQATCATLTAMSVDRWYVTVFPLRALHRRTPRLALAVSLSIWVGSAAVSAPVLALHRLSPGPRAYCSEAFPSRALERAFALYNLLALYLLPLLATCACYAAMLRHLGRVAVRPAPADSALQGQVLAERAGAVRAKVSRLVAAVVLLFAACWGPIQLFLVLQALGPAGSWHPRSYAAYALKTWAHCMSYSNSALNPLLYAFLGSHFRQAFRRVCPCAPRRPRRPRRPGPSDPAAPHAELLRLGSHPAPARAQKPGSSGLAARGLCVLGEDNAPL
row,Structure (SMILES),Potency
1,CS(=O)(=O)Nc1ccc([N+](=O)[O-])cc1Oc1ccccc1,inactive
2,CC(C)NC[C@@H](O)COc1ccc(CC(N)=O)cc1,inactive
3,ClC(Cl)Cl,inactive
4,CCCCCC=CCC=CCCCCCCCC(=O)OCC,inactive
5,C=Cc1ccc(O)c(OC)c1,inactive
6,Cc1c(Cl)c(=O)oc2cc(O)ccc12,inactive
7,CCN(CC)c1ccc2c(c1)Oc1cc(N(CC)CC)ccc1C21OC(=O)c2ccccc21,23.9 µM (active)
8,CC(CO)(CO)[N+](=O)[O-],inactive
9,Cc1ccccc1S,inactive
10,COCC(=O)O[C@]1(CCN(C)CCCc2nc3ccccc3[nH]2)CCc2cc(F)ccc2[C@@H]1C(C)C,inactive
11,On1ccccc1=S,inactive
12,CCc1cccc2c(CCO)c[nH]c12,inactive
13,CC(CN)CC(C)(C)CCN (stereo not given),inactive
14,CCC(Cl)C(Cl)C(Cl)CC(Cl)C(Cl)C(C)Cl (stereo not given),inactive
15,O=S(=O)(c1ccc(OCc2ccccc2)cc1)c1ccccc1O,inactive
16,Nc1cccnc1N,inactive
17,CNC1CCCN(c2c(F)cc3c(=O)c(C(=O)O)cn(C4CC4)c3c2OC)C1 (stereo not given),inactive
18,Cc1cc(NS(=O)(=O)c2ccc(N)cc2)no1,inactive
19,CCOc1ccc(OCC)c(Cl)c1,inactive
20,CCc1cc(C2=C(C(=O)O)N(c3ccccc3C(F)(F)F)S(=O)(=O)c3ccccc32)cc2c1OCO2,inactive

row,Structure (SMILES),Potency
1,Cc1ccc(Nc2nccc(N(C)c3ccc4c(C)n(C)nc4c3)n2)cc1S(N)(=O)=O,inactive
2,CCOCC(C)O (stereo not given),inactive
3,C=CC(=O)[O-].C=CC(=O)[O-].[Zn+2],inactive
4,O=C1c2ccccc2C(=O)N1CCc1noc(-c2ccc(CN3CCCCCC3)s2)n1,inactive
5,CC(=O)N(CC(O)CO)c1c(I)c(C(=O)NCCO)c(I)c(C(=O)NCC(O)CO)c1I (stereo not given),inactive
6,CC(=O)OCC(=O)[C@@]1(O)CC[C@H]2[C@@H]3CCC4=CC(=O)CC[C@]4(C)[C@H]3C(=O)C[C@@]21C,inactive
7,C=C(C)C(=O)OCCOc1ccccc1,inactive
8,Cc1cccc(C)c1NC(=O)CN1CCN(CCCC(c2ccc(F)cc2)c2ccc(F)cc2)CC1,inactive
9,CC(C)(C)OC(=O)c1ccc(O)cc1,inactive
10,CN1[C@@H]2CC(OC(=O)[C@H](CO)c3ccccc3)C[C@H]1[C@@H]1O[C@@H]12 (stereo not given in full),inactive
11,CC(C)O,inactive
12,CC(C)(C)c1ccc(OC(=O)c2ccccc2O)cc1,inactive
13,C/C(=C\c1ccc(C(=O)O)cc1)c1ccc2c(c1)C(C)(C)CCC2(C)C,inactive
14,C1CCOC1,inactive
15,CCn1nc(C(=O)O)c(=O)c2cc3c(cc21)OCO3,inactive
16,Oc1cc2c(cc1O)[C@H]1c3ccc(O)c(O)c3OC[C@@]1(O)C2,inactive
17,Cc1ccc(S(=O)(=O)NC(=O)NC2CCCCC2)cc1,inactive
18,NCc1ccccc1,inactive
19,Nc1ccc(N=Nc2ccc(N)cc2)cc1,inactive
20,O=[N+]([O-])c1cc(C2CCCCC2)c(O)c([N+](=O)[O-])c1,inactive

# From PubChem BioAssay (Tox21)
